High-throughput results as filed in PubChem BioAssay.
S2 tox: reduces viability in counter-screen for ATXN expression inhibitors. 0.49% of 400,000 active. S2 cells (HEK-293 line with an ATXN2-luciferase reporter) viability, CellTiter-Fluor protease fluorescence, 24 h. AID 651635. Potency, µM (series often up to 56.7 µM), actives largely listed as cytotoxic; note: nearly all actives have a fitted effect of over 40% in size
ATXN2 expr inh: inhibitors of ATXN2 expression | HEK-293 ATXN2-luciferase reporter, luminescence, 24 h | 0.72% of 360,000 active | AID 1745845 | Potency, µM (series often up to 57 µM), hits mostly inhibitors; note: nearly all actives have a fitted effect of over 55% in size
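qHTS (up to 57 uM final) was run with 24 h compound exposure of reporter cells at 37 °C. Each well was multiplexed: SteadyGlo luminescence measured ATXN2-luciferase expression after a fluorogenic Gly-Phe-AFC viability readout (25 uM final).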
VP16 counter: inhibits Gal4-VP16 luciferase reporter, ROR gamma counter-screen. Drosophila S2 Gal4-VP16 UAS-luciferase, luminescence, 20 h. Potency, µM (titrated, usually from 53.6 µM), most hits filed as inhibitors. 3.5% of 310,000 active. AID 2546;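 note: Gal4-VP16 expression switched on by copper sulfate through the metallothionein promoter; nearly all actives have a fitted effect of over 50% in size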
TGFb SMAD3 inh: blocks TGF-b signaling. HepG2 CAGA-GFP TGF-b/SMAD3 reporter, GFP fluorescence, 18 h; TGF-beta stimulated, 500 pg/mL final. Potency, µM (titrated, usually from 46.1 µM), most hits filed as inhibitors. 1.2% of 410,000 active; note: nearly all actives have a fitted effect of over 65% in size
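HEPG2 CAGA-GFP cells (1000/well, DMEM with 1% FBS) were pre-incubated 2 h at 37 degrees C, given compound by pin tool, then stimulated with TGF-beta at 500 pg/mL final for 18 h before per-cell GFP fluorescence imaging.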
HepG2 viability: kills HepG2 cells in TGF-b inhibitor counter-screen | Potency, µM (top dose mostly 46.1 µM), usual class: cytotoxic | HepG2 CAGA-GFP viability, ATP luminescence, 18 h | 0.76% of 410,000 active
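HepG2 CAGA-GFP cells (1000/well, DMEM with 1% FBS) received compound, then TGF-beta at 500 pg/mL final, and were incubated 18 hours at 37 degrees C. Viability was read by CellTiter-Glo luminescence. Media-only wells were set as complete cell-killing and DMSO as no toxicity.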
RORg inh: inhibitors of mouse ROR gamma transcriptional activity | AID 2551 | Drosophila S2 Gal4-RORgamma UAS-luciferase reporter, 20 h | P51450 | Potency, µM (doses to about 53.6 µM), hits mostly inhibitors | 5.4% of 310,000 active; note: nearly all actives have a fitted effect of over 60% in size
Target sequence (P51450 whole entry, looked up, the tested form may be a part): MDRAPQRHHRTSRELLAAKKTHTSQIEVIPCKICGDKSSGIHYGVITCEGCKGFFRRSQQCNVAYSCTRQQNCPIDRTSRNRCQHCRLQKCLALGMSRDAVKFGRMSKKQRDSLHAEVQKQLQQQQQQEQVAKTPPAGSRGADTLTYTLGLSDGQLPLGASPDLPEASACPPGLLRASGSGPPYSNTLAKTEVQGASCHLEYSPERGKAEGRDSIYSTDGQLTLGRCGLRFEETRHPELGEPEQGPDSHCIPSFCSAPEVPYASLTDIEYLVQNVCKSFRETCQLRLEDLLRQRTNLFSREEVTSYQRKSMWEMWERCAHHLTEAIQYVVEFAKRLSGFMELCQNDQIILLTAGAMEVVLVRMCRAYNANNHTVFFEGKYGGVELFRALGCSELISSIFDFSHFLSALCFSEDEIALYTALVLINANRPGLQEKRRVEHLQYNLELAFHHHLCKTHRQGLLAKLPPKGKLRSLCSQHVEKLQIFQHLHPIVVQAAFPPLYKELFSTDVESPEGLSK
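Stably transfected Drosophila Schneider cells are the test system, with ROR gamma fused to Gal4 and luciferase under UAS control; luminescence is read after 20 hr of 700 uM copper sulfate induction at ambient temperature.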
Of the large screens only hits and unclear results are named; the others gave an inactive call. In the library only some 6.1% were active in any assay of this set; here they are far more common. Calls come from the whole dose curve; as a rule, active = well fitted curve in the direction sought with a large enough effect; inconclusive = small, poorly fitted or top-dose-only effect, or another doubt; inactive = no such curve, though single readings can be large; an effect the other way counts as inactive or inconclusive.

Cc1ccc(CCNC(=O)c2cc3cc4cc(C)ccc4nc3s2)cc1	none (no result: VP16 counter, RORg inh)
C=C[C@]1(C)C=C2CC[C@H]3[C@@](C)(CCC[C@@]3(C)C(=O)O)[C@@H]2CC1	TGFb SMAD3 inh inconclusive (no result: VP16 counter, RORg inh)
CC(C)NC(=O)c1cn(C2CCCN(C(=O)c3cc4ccccc4oc3=O)C2)nn1 (centres undefined)	none (no result: ATXN2 expr inh, VP16 counter, TGFb SMAD3 inh, HepG2 viability, RORg inh)
COc1cccc(NC(=O)c2csc3c2CCCCC3)c1	TGFb SMAD3 inh inconclusive (no result: VP16 counter, RORg inh)
CCCCNc1c(-c2cccc(SC3CCCCC3)c2)nc2ccc(Cl)cn12	none (no result: VP16 counter, RORg inh)
COc1cccc(NC(=O)Cn2c(=O)n(Cc3ccccc3)c(=O)c3c2c2cc(C)ccc2n3C)c1	none (no result: VP16 counter, RORg inh)
CC(Nc1nc(-c2ccc(F)cc2)cs1)c1nc2cc(C(F)(F)F)ccc2n1CCOCCO (centres undefined)	none (no result: VP16 counter, RORg inh)
COc1ccc(CCNc2c(C)c(C)nc3ncnn23)cc1	VP16 counter 6.3µM
CCCCCc1ccc(OCCCC[n+]2cccc(C)c2)c(CCCCC)c1	S2 tox inconclusive, ATXN2 expr inh 10µM, TGFb SMAD3 inh inconclusive
O=C(N/N=C/c1ccc(O)cc1)c1cncc(Br)c1	none
COc1ccc(-n2c(Cc3ccccc3)nnc2SCc2nc(-c3cccs3)no2)cc1	S2 tox inconclusive, ATXN2 expr inh inconclusive, TGFb SMAD3 inh inconclusive (no result: VP16 counter, RORg inh)
Cc1ccc(CNC(=O)CSc2nc3ccsc3c(=O)n2-c2ccc(C(=O)O)cc2)cc1	none (no result: S2 tox, ATXN2 expr inh, VP16 counter, RORg inh)
CN(c1ccccc1)S(=O)(=O)c1cccc(NC(=O)c2cc(=O)c3ccccc3o2)c1	S2 tox inconclusive, ATXN2 expr inh 13µM, RORg inh inconclusive
COC(=O)N/N=C/c1cc(N=Nc2ccccc2)ccc1O	S2 tox inconclusive, VP16 counter inconclusive, RORg inh 1.1µM
S=C(NCCc1ccccc1)N/N=C/c1ccccc1Cl	VP16 counter inconclusive, TGFb SMAD3 inh inconclusive, RORg inh 11µM
